{"source": "PubChem BioAssay AID652054", "about": "(National Center for Advancing Translational Sciences (NCATS), 2013)", "note": "Among all 360,000 compounds or so, about 9,100 (2.5%) were called active. Another 4% or so got no clear call; they are omitted. This excerpt belongs to a sample that is enriched for actives. Unmarked numbers belong to inactive results. Rule as the data show it: active = max response below about -50%; inconclusive = no clear call, values can overlap the other calls; inactive = above that. % is scaled to controls: 0 for no effect and ±100 for the full control effect.", "data": [{"target": "D(3) dopamine receptor (Homo sapiens) (UniProt P35462)", "sequence (P35462 whole entry, looked up)": "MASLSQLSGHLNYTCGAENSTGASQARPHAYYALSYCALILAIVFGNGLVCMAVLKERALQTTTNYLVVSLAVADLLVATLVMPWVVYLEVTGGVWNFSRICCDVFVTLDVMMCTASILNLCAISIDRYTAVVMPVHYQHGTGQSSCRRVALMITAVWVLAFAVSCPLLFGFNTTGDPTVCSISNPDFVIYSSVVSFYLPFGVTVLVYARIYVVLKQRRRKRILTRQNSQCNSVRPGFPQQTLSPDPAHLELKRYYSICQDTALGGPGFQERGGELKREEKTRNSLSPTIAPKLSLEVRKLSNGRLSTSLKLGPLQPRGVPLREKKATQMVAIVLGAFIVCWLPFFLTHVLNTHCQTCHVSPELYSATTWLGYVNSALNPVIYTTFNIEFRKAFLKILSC", "test": "qHTS of D3 Dopamine Receptor Antagonist: qHTS", "conditions": "D3R cells, DiscoveRx beta-arrestin luminescence, antagonist mode; hits give low values", "in_short": "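Cells expressing the human receptor were seeded at 1500 cells/well, incubated overnight at 37 degrees C in 5% CO2, then exposed to library compounds with dopamine controls for 90 minutes at 37 degrees C before luminescent detection.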", "values": [{"smiles": "CC(O)(c1cccc(F)c1)c1nc(-c2ccc3c(c2)OCO3)cs1", "note": "(stereo not given)", "max response, negative = inhibition": "-22.4%"}, {"smiles": "Cc1ccc(NC(=O)CCN2CCc3ccccc3C2)cc1", "max response, negative = inhibition": "-94.8% (active)"}, {"smiles": "CCOC1=C2[C@H]([C@H]3C(=O)N(c4ccccc4)C(=O)[C@H]3C1)[C@@H](c1ccccc1)N(S(=O)(=O)c1ccc(C)cc1)[C@H]2c1ccccc1", "max response, negative = inhibition": "0.0406%"}, {"smiles": "O=C(NCCN1CCOCC1)c1ccc2c(c1)N(Cc1cccc(Cl)c1)C(=O)c1ccccc1S2(=O)=O", "max response, negative = inhibition": "-29.4%"}, {"smiles": "CCOC(=O)C1=CC[C@@H](c2ccncc2)N(S(=O)(=O)c2ccc(C)cc2)C1", "max response, negative = inhibition": "-4.07%"}, {"smiles": "COC(=O)C[C@H]1C=C[C@@H](NS(=O)(=O)c2ccc(C)cc2)[C@@H](CO)O1", "max response, negative = inhibition": "14.9%"}, {"smiles": "CCc1nc2c(OCc3ccc(Cl)cc3Cl)cccn2c1N(C)C(=O)C(C)C", "max response, negative = inhibition": "-27.6%"}, {"smiles": "S=c1[nH]nc(-c2ccncc2)n1/N=C/c1ccccc1Cl", "max response, negative = inhibition": "38%"}, {"smiles": "CN1C[C@@H](CO)O[C@@H](n2cnc3c(N4CCN(CCO)CC4)ncnc32)C1", "max response, negative = inhibition": "2.48%"}, {"smiles": "C#CCOCCOCCOCCNc1nc(N2CCN(C(=O)Cn3cc(CCO)nn3)CC2)nc(N2CCN(C(=O)[C@H](CCCCN)n3cc(CCCC)nn3)CC2)n1", "max response, negative = inhibition": "15.4%"}, {"smiles": "CC[C@@H]1CC2=C(C(=O)OC(C)(C)O2)[C@@H](CC)O1", "max response, negative = inhibition": "16.4%"}, {"smiles": "O=C(CSc1cccc[n+]1[O-])c1ccc(Cl)cc1", "max response, negative = inhibition": "-3.66%"}, {"smiles": "CCOC(=O)c1c(NC(=O)COC(=O)c2ccc(S(=O)(=O)C(F)F)cc2)sc(C(=O)N(C)C)c1C", "max response, negative = inhibition": "13%"}, {"smiles": "CCCCNC(=O)c1nc(C2CCN(S(=O)(=O)c3ccc(F)c(F)c3)CC2)oc1-c1cccc(C(F)(F)F)c1", "max response, negative = inhibition": "7.15%"}, {"smiles": "O=C(Nc1cccc(C(=O)O)c1)/C(=C\\c1ccccc1)NC(=O)c1ccc(Br)o1", "max response, negative = inhibition": "-22%"}, {"smiles": "Cc1cc(-c2n[nH]c(=S)n2/N=C/C(Br)=C/c2ccccc2)n[nH]1", "max response, negative = inhibition": "-70.4% (active)"}, {"smiles": "CN1CCN(C2Cc3ccc(Cl)cc3Sc3ccc(F)cc32)CC1", "note": "(stereo not given)", "max response, negative = inhibition": "-88% (active)"}, {"smiles": "COC(=O)C[C@H]1C=C[C@H](NC(=O)c2ccc(F)cc2)[C@@H](CO)O1", "max response, negative = inhibition": "0%"}, {"smiles": "COc1ccc(NC(=O)C2(C)Cc3c(-c4cccc(NC(C)=O)c4)ccnc3O2)cc1OC", "note": "(stereo not given)", "max response, negative = inhibition": "17.2%"}, {"smiles": "CC1CCN(c2ccc([N+](=O)[O-])c(SCCO)c2)CC1", "max response, negative = inhibition": "-51.8% (active)"}, {"smiles": "CCCC(=O)N1CCC1(C)C(=O)NCc1ccc(SC)cc1", "note": "(stereo not given)", "max response, negative = inhibition": "-2.93%"}, {"smiles": "CCN1C(=O)/C(=C\\N2CCN(c3cccc(Cl)c3)CC2)SC1=S", "max response, negative = inhibition": "-22.6%"}, {"smiles": "CCCCCCN1CCN(C2CN(Cc3cn(CCCCCC)nn3)S(=O)(=O)C2)CC1", "note": "(stereo not given)", "max response, negative = inhibition": "-13.3%"}, {"smiles": "COc1ccc([C@H]2CC(=O)C=C(/C=C/c3ccc(Cl)cc3)C2)cc1", "max response, negative = inhibition": "-56.6% (active)"}, {"smiles": "CCC1CCCCN1C(=S)Nc1ccc(C(C)=O)cc1", "note": "(stereo not given)", "max response, negative = inhibition": "4%"}, {"smiles": "COC(=O)[C@]12CCCCC=C1N(CCC1=CCCCC1)C(=O)[C@H](CC(=O)N1CCSCC1)C2", "max response, negative = inhibition": "-7.56%"}, {"smiles": "O=C(NC(=S)N1CCc2ccccc21)c1ccco1", "max response, negative = inhibition": "-1.16%"}, {"smiles": "O=C(Nc1cccc(S(=O)(=O)NC2=NCCC2)c1)c1ccc(F)cc1F", "max response, negative = inhibition": "5.01%"}, {"smiles": "Cc1cc(C(=O)N2CCCC2(C)C(=O)O)c(C)o1", "note": "(stereo not given)", "max response, negative = inhibition": "16.6%"}, {"smiles": "COc1ccc(NC(=O)C[C@H]2C(=O)N(CCc3ccccc3)C[C@@H]2C)cc1", "max response, negative = inhibition": "1.09%"}, {"smiles": "O=C(NC1CCCCC1)C(c1cc2ccccc2o1)n1c(=O)c(-c2ccco2)nc2ccccc21", "note": "(stereo not given)", "max response, negative = inhibition": "-5.65%"}, {"smiles": "CCc1ccc(NC(=O)CN2CCC(C(=O)c3ccc(OC)cc3)CC2)cc1", "max response, negative = inhibition": "-50.9% (active)"}, {"smiles": "CN(C)CCOC(=O)C(c1ccccc1)C1(O)CCCC1", "note": "(stereo not given)", "max response, negative = inhibition": "-12.5%"}, {"smiles": "S=C(Nc1ccc(Br)cc1)NC1CCN(Cc2ccccc2)CC1", "max response, negative = inhibition": "-58.1% (active)"}, {"smiles": "N#Cc1ccc(-c2ccc3nccn3c2)cc1", "max response, negative = inhibition": "21.2%"}, {"smiles": "CCCCN1CC(N2CCN(Cc3cccc(C)c3)CC2)CS1(=O)=O", "note": "(stereo not given)", "max response, negative = inhibition": "0.736%"}, {"smiles": "Cn1c(CC(=O)NNC(=O)c2ccccc2F)nc2ccccc21", "max response, negative = inhibition": "5.88%"}, {"smiles": "CCCCN(C=O)c1c(CC)nc2c(OCCC3CCCCC3)cccn12", "max response, negative = inhibition": "-10.7%"}, {"smiles": "CC(=O)C[C@@H]1OC[C@H](C)N1S(=O)(=O)c1ccc(C)cc1", "max response, negative = inhibition": "1.58%"}, {"smiles": "COc1nc(NC2CCCCC2)nc(N2CCCCCC2)n1", "max response, negative = inhibition": "-62.8% (active)"}, {"smiles": "COCCNc1nc(N)c([N+](=O)[O-])c(N2CCCCCC2)n1", "max response, negative = inhibition": "16.7%"}, {"smiles": "COC(=O)[C@@]1(Sc2ccc(C)cc2)CC(=O)N(c2cccc(SC)c2)[C@@H]1c1ccccc1", "max response, negative = inhibition": "3.45%"}, {"smiles": "COc1ccc(-c2ccc3[nH]c4c(c3c2)CCN2C[C@H]3[C@H](C)ON(C)[C@H]3C[C@@H]42)cc1", "max response, negative = inhibition": "-2.08%"}, {"smiles": "O=C(CN1CCN(C(=O)c2cccc(F)c2)CC1)Nc1ccccc1F", "max response, negative = inhibition": "137%"}, {"smiles": "CCOc1ccc(CCN2C(=S)N([C@@H](CC(C)C)CN3CCC[C@@H]3CN3C(=S)NC[C@@H]3Cc3ccc(O)cc3)C[C@@H]2CC(C)C)cc1", "max response, negative = inhibition": "21.8%"}, {"smiles": "COc1cccc(NC(=O)[C@H](Cc2c[nH]c3ccccc23)NC(=O)[C@@H]2Cc3ccccc3CN2)c1", "max response, negative = inhibition": "0%"}, {"smiles": "CN(C)C(=O)c1cccc(-c2cnc3c(NC=O)cc(-c4ccc(C(=O)N5CCOCC5)cc4)cn23)c1", "max response, negative = inhibition": "-15.4%"}, {"smiles": "Cc1ccc(Cc2cnc(NC(=O)/C(C#N)=C/c3ccc(-c4cccc([N+](=O)[O-])c4)o3)s2)cc1", "max response, negative = inhibition": "-59.9% (active)"}, {"smiles": "CS(=O)(=O)N1CCCCC1c1cc(C(=O)NCc2ccccc2)no1", "note": "(stereo not given)", "max response, negative = inhibition": "13.9%"}, {"smiles": "N#Cc1cccc(NC(=O)COC(=O)c2ccccc2C(=O)c2ccc(Cl)c([N+](=O)[O-])c2)c1", "max response, negative = inhibition": "-50.7% (active)"}, {"smiles": "COCCCNc1ccn2nc(-c3ccc(CC(C)C)cc3)cc2n1", "max response, negative = inhibition": "31.5%"}, {"smiles": "CCOC(=O)C1=CC[C@@H](c2ccccc2)N(S(=O)(=O)c2ccc(C)cc2)[C@H]1c1cccc(OC)c1", "max response, negative = inhibition": "11.2%"}, {"smiles": "CCCCCCCCNS(=O)(=O)CCNC1CCCCC1", "max response, negative = inhibition": "-69.1% (active)"}, {"smiles": "CCOc1ccc2[nH]c(=S)sc2c1", "max response, negative = inhibition": "-53% (active)"}, {"smiles": "Cn1c(=O)[nH]c(=O)c2c1nc(N1CCN(CCO)CC1)n2CCSc1nc2ccccc2s1", "max response, negative = inhibition": "-66.2% (active)"}, {"smiles": "O=C(c1ccc(Cl)cc1)c1ccc(OCC(O)CN2CCCCC2)cc1", "note": "(stereo not given)", "max response, negative = inhibition": "-2.74%"}, {"smiles": "O=C(CN1CCN(Cc2ccccc2)CC1)NC(c1ccccc1)c1ccccc1", "max response, negative = inhibition": "-9.3%"}, {"smiles": "O=C1CCC(C(=O)OCC(=O)Nc2ccc(OC(F)F)cc2)=NN1", "max response, negative = inhibition": "12.8%"}, {"smiles": "O=C1NC(O)CCN1C1CC(O)C(CO)O1", "note": "(stereo not given)", "max response, negative = inhibition": "11%"}, {"smiles": "CCC(=O)c1ccc(N2CCN(C(=O)c3cc([N+](=O)[O-])ccc3F)CC2)c(F)c1", "max response, negative = inhibition": "15%"}, {"smiles": "Cc1cccc(CN2CCN(C3CN(Cc4ccccc4)S(=O)(=O)C3)CC2)c1", "note": "(stereo not given)", "max response, negative = inhibition": "-8.28%"}, {"smiles": "COc1ccc(S(=O)(=O)N2CCC(C(=O)NCCC(=O)NCCc3cccc(F)c3)CC2)cc1", "max response, negative = inhibition": "9.47%"}, {"smiles": "O=C(Cn1cnc2c(nnn2-c2ccccc2)c1=O)N1CCC(Cc2ccccc2)CC1", "max response, negative = inhibition": "-67.4% (active)"}, {"smiles": "Cc1ccccc1-c1nc(NC(C)C)nc2cc(-c3ccccc3)sc12", "max response, negative = inhibition": "21.7%"}, {"smiles": "O=C(NCc1ccc2c(c1)OCO2)c1sccc1Br", "max response, negative = inhibition": "10.4%"}, {"smiles": "CCN(c1ccccc1)S(=O)(=O)c1cc(C(=O)NCc2ccccn2)ccc1C", "max response, negative = inhibition": "4.76%"}, {"smiles": "CC1(C(=O)NCc2ccccc2)CSCC(=O)N1CCCn1ccnc1", "note": "(stereo not given)", "max response, negative = inhibition": "11.4%"}, {"smiles": "Cn1c(-c2ccc(F)cc2)cnc1SCC(=O)NNC(=O)Cc1ccccc1", "max response, negative = inhibition": "-14.6%"}, {"smiles": "COC(=O)Cc1c(O)ccn(Cc2cccc(C(F)(F)F)c2)c1=O", "max response, negative = inhibition": "-71.6% (active)"}, {"smiles": "CC1(C(=O)Nc2ccccc2Br)CCN1C(=O)CC1CC1", "note": "(stereo not given)", "max response, negative = inhibition": "27.1%"}, {"smiles": "CNc1ccc([N+](=O)[O-])cc1C(=O)O", "max response, negative = inhibition": "-6.53%"}, {"smiles": "CC1(C)OC(=O)C2=C(C[C@@H](C3CC3)O[C@H]2c2ccc(Cl)cc2)O1", "max response, negative = inhibition": "49.4%"}, {"smiles": "CCC1(c2ccccc2)NC(=O)N(CC(=O)c2ccc3c(c2)OCO3)C1=O", "note": "(stereo not given)", "max response, negative = inhibition": "4.79%"}, {"smiles": "CCOc1ccc(Br)cc1CSC(=N)N", "max response, negative = inhibition": "-4.48%"}, {"smiles": "COC(=O)[C@]12CCCCC=C1N(Cc1ccccc1)C(=O)[C@H](CC(=O)NCc1ccc(C)o1)C2", "max response, negative = inhibition": "0.174%"}, {"smiles": "CC(=O)c1cc(-c2ccccc2)[nH]c1N1CCCC1", "max response, negative = inhibition": "0%"}, {"smiles": "COc1ccc(CCNC(=O)CN(c2ccccc2)S(=O)(=O)c2ccccc2)cc1", "max response, negative = inhibition": "-3.43%"}, {"smiles": "CCOc1ccc(CCN2C(=S)N([C@@H](CC(C)C)CN3CCC[C@@H]3CN3C(=S)NC[C@@H]3Cc3ccc(O)cc3)C[C@@H]2Cc2ccc(O)cc2)cc1", "max response, negative = inhibition": "1.51%"}, {"smiles": "Cc1cccc(N(C)C(=O)c2cc3c(=O)[nH]c4ccc(C)cc4c3s2)c1", "max response, negative = inhibition": "-15.8%"}, {"smiles": "O=C1NC(Cc2ccccc2)c2nc3ccc(Br)cc3c(=O)n2-c2cc3ccccc3cc21", "note": "(stereo not given)", "max response, negative = inhibition": "-0.847%"}, {"smiles": "COc1ccccc1CNC(=O)c1cc(-c2cc(F)ccc2OC)n[nH]1", "max response, negative = inhibition": "18.6%"}, {"smiles": "COc1cc(NC(=O)c2cc(-c3ccc(F)cc3OC(C)C)n[nH]2)cc(OC)c1OC", "max response, negative = inhibition": "6.57%"}, {"smiles": "COc1cc(F)ccc1-c1cc(C(=O)NCC2CCCCC2)[nH]n1", "max response, negative = inhibition": "-75.3% (active)"}, {"smiles": "CC(=O)c1ccc(Nc2nc(C(N)c3ccccc3)cs2)cc1", "note": "(stereo not given)", "max response, negative = inhibition": "2.63%"}, {"smiles": "C[C@@H]1CN([C@@H](C)CO)S(=O)(=O)c2ccc(-c3ccc(C(=O)N(C)C)cc3)cc2O[C@@H]1CN(C)Cc1ccccc1C(=O)O", "max response, negative = inhibition": "16.1%"}]}]}
